# Laboratory results taken from ChEMBL document CHEMBL4303122, “Identification of potential treatments for COVID-19 through artificial intelligence-enabled phenomic analysis of human cells infected with SARS-CoV-2” (2020).
# In all, about 1,600 compounds were measured (“Hit score”: median about 0.13, highest 2% from about 0.46 on). The entries come from a sample that favours the highest values as a whole.
# Test system: SARS-CoV-2
# Assay: Antiviral activity against SARS-CoV-2 (USA-WA1/2020 strain) measured by imaging in HRCE cells at MOI 0.4 after 96 hrs (reported as hit score from 0-1 for on-disease vs off-disease activity: scores >0.6 considered hits)
# Assay type: functional, Homo sapiens
row,Structure (SMILES),Hit score
1,CCCCCCCCCCCCCCCC(=O)O[C@@H]1[C@@H](O)[C@@H](O)[C@@H]([C@H](NC(=O)[C@@H]2C[C@@H](CCC)CN2C)[C@H](C)Cl)O[C@@H]1SC [CLINDAMYCIN PALMITATE],0.1881
2,CC(C)(C)NCC(O)c1cc(Cl)c(N)c(C(F)(F)F)c1 (stereo not drawn) [MABUTEROL],-0.1589
3,OC[C@H]1OC(O)[C@H](O)[C@@H](O)[C@@H]1O (stereo partly drawn) [DEXTROSE],0.07162
4,COC(=O)c1ccc2c(c1)NC(=O)/C2=C(\Nc1ccc(N(C)C(=O)CN2CCN(C)CC2)cc1)c1ccccc1 [NINTEDANIB],0.1859
5,CCCCCCOC(=O)CCC(=O)CN [HEXAMINOLEVULINATE],0.1128
6,CC(C)NC[C@@H](O)COc1cccc2ccccc12 [DEXPROPRANOLOL],0.4686
7,CC(C)(C)C(=O)OCC(=O)[C@H]1CC[C@H]2[C@@H]3CCC4=CC(=O)CC[C@]4(C)[C@H]3CC[C@]12C [DESOXYCORTICOSTERONE PIVALATE],0.2223
8,CC(C)(CO)c1cc2cc(NC(=O)C3(c4ccc5c(c4)OC(F)(F)O5)CC3)c(F)cc2n1C[C@@H](O)CO [TEZACAFTOR],0.1873
9,CCCCC(C)(O)C/C=C/[C@H]1[C@H](O)CC(=O)[C@@H]1CCCCCCC(=O)OC (stereo partly drawn) [MISOPROSTOL],-0.07952
10,C[C@@H]1CCO[C@H]2Cn3cc(C(=O)NCc4ccc(F)cc4F)c(=O)c(O)c3C(=O)N12 [DOLUTEGRAVIR],-0.02185
11,CCCOC(C(=O)OC1CCN(C)CC1)(c1ccccc1)c1ccccc1.Cl,0.3138
12,CN(C)C(=O)Oc1cc(OC(=O)N(C)C)cc(C(O)CNC(C)(C)C)c1 (configuration not stated) [BAMBUTEROL],0.1323
13,CC(C)(C)NCC(O)COc1cccc2c1CCC(=O)N2 (stereo not drawn) [CARTEOLOL],0.1646
14,Cc1nccn1CCC(C(N)=O)(c1ccccc1)c1ccccc1 [IMIDAFENACIN],0.008612
15,C=C1c2c(Cl)ccc(O)c2C(=O)C2=C(O)[C@]3(O)C(=O)C(C(N)=O)=C(O)[C@@H](N(C)C)[C@@H]3[C@@H](O)[C@H]12.O=C(O)c1cc(S(=O)(=O)O)ccc1O [MECLOCYCLINE SULFOSALICYLATE],0.1338
16,O=C(O)CCC/C=C\CC1C(O)CC(O)C1/C=C/C(O)COc1cccc(Cl)c1 (configuration not stated) [CLOPROSTENOL],-0.03107
17,CC[C@H]1[C@@H](O)[C@@H]2[C@H](CC[C@]3(C)[C@@H]([C@H](C)CCC(=O)O)CC[C@@H]23)[C@@]2(C)CC[C@@H](O)C[C@@H]12 [OBETICHOLIC ACID],0.5073
18,COC(=O)C[C@](O)(CCC(C)(C)O)C(=O)O[C@@H]1C(OC)=C[C@]23CCCN2CCc2cc4c(cc2[C@H]13)OCO4 [HARRINGTONINE],0.07403
19,CC(SC(=O)c1cccs1)C(=O)NCC(=O)O (stereo not drawn) [STEPRONIN],0.2404
20,OC(CCN1CCCCC1)(c1ccccc1)c1ccccc1 [PRIDINOL],0.1349
21,CC(C)(C)NC[C@H](O)COc1cccc2c1CCCC2=O [LEVOBUNOLOL],0.1851

row,Structure (SMILES),Hit score
1,CCc1cc(/C(C)=N/OCc2ccc(C3CCCCC3)c(C(F)(F)F)c2)ccc1CN1CC(C(=O)O)C1 [SIPONIMOD],-0.1293
2,Cc1cc(S(=O)(=O)[O-])c2c(C)ccc(C(C)C)cc1-2.[Na+] [SODIUM GUALENATE],0.2044
3,C=CCNc1nc(NCC=C)nc(N2CCN(C(c3ccc(F)cc3)c3ccc(F)cc3)CC2)n1 [ALMITRINE],0.7206
4,CO[C@@]1(NC(=O)C2SC(=C(C(N)=O)C(=O)O)S2)C(=O)N2C(C(=O)O)=C(CSc3nnnn3C)CS[C@@H]21 (stereo partly drawn) [CEFOTETAN],0.1396
5,COc1ccc2c3c1O[C@H]1C[C@@H](O)C=C[C@@]31CCN(C)C2 [GALANTAMINE],0.2532
6,CCCCc1oc2ccc(NS(C)(=O)=O)cc2c1C(=O)c1ccc(OCCCN(CCCC)CCCC)cc1 [DRONEDARONE],0.03796
7,C[C@H](/C=C/[C@H](C)C(C)(C)O)[C@H]1CC[C@H]2/C(=C/C=C3C[C@@H](O)C[C@H](O)C3)CCC[C@]12C [PARICALCITOL],0.5764
8,NCCCC[C@H](N)C(=O)O.N[C@@H](CSCC(=O)O)C(=O)O.O,0.1749
9,CC[C@@H](CO)NC(=O)[C@@H]1C=C2c3cccc4[nH]cc(c34)C[C@H]2N(C)C1 [METHYLERGONOVINE],0.219
10,C[C@H](CCC(=O)O)[C@H]1CC[C@H]2[C@@H]3[C@@H](O)C[C@@H]4C[C@H](O)CC[C@]4(C)[C@H]3CC[C@]12C [URSODIOL],0.2784
11,CC[C@]1(O)C[C@H]2CN(CCc3c([nH]c4ccccc34)[C@@](C(=O)OC)(c3cc4c(cc3OC)N(C=O)[C@H]3[C@@](O)(C(=O)OC)[C@H](OC(C)=O)[C@]5(CC)C=CCN6CC[C@]43[C@@H]65)C2)C1 [VINCRISTINE],0.4904
12,O=C(O)c1ccc2c(c1)nc(Nc1cccc(Cl)c1)c1ccncc12 [SILMITASERTIB],0.7608
13,Nc1nc(=O)c2c([nH]1)NC[C@H](CNc1ccc(C(=O)N[C@@H](CCC(=O)O)C(=O)O)cc1)N2C=O [LEVOLEUCOVORIN],0.1157
14,NC(=O)[C@@H]1CC[C@@H]2CN1C(=O)N2OS(=O)(=O)[O-].[Na+] [AVIBACTAM SODIUM],0.2969
15,CN(C(=O)C(Cl)Cl)c1ccc(O)cc1 [DILOXANIDE],-0.0329
16,CC(CCC(=O)O)[C@H]1CCC2C3C[C@H](O)[C@@H]4C[C@H](O)CC[C@]4(C)C3CC[C@@]21C (some centres not stated),0.1858
17,N=C(N)c1ccc(/C=C/c2ccc(C(=N)N)cc2O)cc1 [HYDROXYSTILBAMIDINE],0.4886
18,CCCCc1cc2ccccc2c(OCCN(C)C)n1 [DIMETHISOQUIN],0.1395
19,O=C(Nc1cc(Cl)cc(Cl)c1O)c1c(O)c(Cl)cc(Cl)c1Cl [OXYCLOZANIDE],0.1882
20,CC(C)COc1ccc(CNC(=O)N(Cc2ccc(F)cc2)C2CCN(C)CC2)cc1 [PIMAVANSERIN],-0.09171
21,C=CC[C@@H]1/C=C(\C)C[C@H](C)C[C@H](OC)[C@H]2O[C@@](O)(C(=O)C(=O)N3CCCC[C@H]3C(=O)O[C@H](/C(C)=C/[C@@H]3CC[C@@H](O)[C@H](OC)C3)[C@H](C)[C@@H](O)CC1=O)[C@H](C)C[C@@H]2OC [TACROLIMUS ANHYDROUS],0.3285
